# According to the supplement of paper PMC12645437, “Orthogonal IMiD-Degron Pairs Induce Selective Protein Degradation in Cells” (ACS Chemical Biology, 2025):
# Whole data set: some 8,300 sequences, median “log2 fold change of degron read counts, EGFP-low vs EGFP+ sorted cells (limma voom), compound-induced degradation” near -1.1, cut for the highest 2% near 3.2. This excerpt belongs to a sample that is enriched for the highest values.
# T1: CRBN, Q96SW2
# T1 chain: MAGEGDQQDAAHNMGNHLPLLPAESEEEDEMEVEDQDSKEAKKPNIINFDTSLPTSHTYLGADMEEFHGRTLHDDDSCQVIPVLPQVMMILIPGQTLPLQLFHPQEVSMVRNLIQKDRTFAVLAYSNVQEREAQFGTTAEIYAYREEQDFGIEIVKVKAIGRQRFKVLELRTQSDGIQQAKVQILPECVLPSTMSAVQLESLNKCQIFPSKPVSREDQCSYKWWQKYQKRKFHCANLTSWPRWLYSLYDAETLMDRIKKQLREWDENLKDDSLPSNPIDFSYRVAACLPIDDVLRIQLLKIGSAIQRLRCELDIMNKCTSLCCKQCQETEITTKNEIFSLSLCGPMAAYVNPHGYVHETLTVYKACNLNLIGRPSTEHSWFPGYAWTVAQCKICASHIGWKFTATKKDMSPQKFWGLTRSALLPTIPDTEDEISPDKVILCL
# Biological target: T1, CRBN, Q96SW2
# Assay: log2 fold change of degron read counts, EGFP-low vs EGFP+ sorted cells (limma voom), compound-induced degradation; higher = more compound-induced degradation of the degron-EGFP fusion; degrons are variants of IKZF1/3 zinc finger 2; compound dose not given here
# Settings: Jurkat, 18 h
# Protocol: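 Pooled library of 8380 IKZF3 ZF2 degron mutants (positions 146-167 varied within the IKZF3 130-189 degron; only the varied core is printed, flanks not printed) fused to EGFP with IRES-mCherry, lentivirally expressed in Jurkat cells. mCherry+ cells were treated with one IMiD compound for 18 h (dose not stated) and FACS-sorted into EGFP-low and EGFP+ populations. Degron sequences were counted by NGS, and log2FC (EGFP-low vs EGFP+) was estimated by limma voom over 3 biological replicates.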
# [1] = compound: compound 19 (5-tert-butyl-thalidomide)
# [2] = compound: compound 22 (5-morpholino-thalidomide)
# [3] = compound: compound 33 (diphenyl IMiD analogue)
# 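Further: pooled lentiviral library of zinc finger degron-EGFP fusions in mCherry-positive Jurkat cells, FACS-sorted after compound exposure, with degron abundance counted by next-generation sequencing.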
Sequence,log2 fold change of degron read counts [1],log2 fold change of degron read counts [2],log2 fold change of degron read counts [3],log2 fold change of degron read counts (compound: thalidomide)
"FTCDICGAQFTQKGNLLRHIKL [46F_47T_49D_50I_52G_53A_54Q_55F_67L_, Q9UKT9]",-0.504,1.41,1.33,1.15
"FDCDICGAQFTQKGNLLRHIKL [46F_47D_49D_50I_52G_53A_54Q_55F_67L_, Q9UKT9]",0.389,-1.35,-1.71,-1.04
"FLCDICGAQFTQKGNLLRHIKL [46F_47L_49D_50I_52G_53A_54Q_55F_67L_, Q9UKT9]",-0.363,-1.53,0.682,0.0613
"FCCDICGAQFTQKGNLLRHIKL [46F_47C_49D_50I_52G_53A_54Q_55F_67L_, Q9UKT9]",1.75,1.58,1.41,0.205
"FYCDICGAQFTQKGNLLRHIKL [46F_47Y_49D_50I_52G_53A_54Q_55F_67L_, Q9UKT9]",3.18,3.55,2.11,-0.00703
"FHCDICGAQFTQKGNLLRHIKL [46F_47H_49D_50I_52G_53A_54Q_55F_67L_, Q9UKT9]",1.04,1.14,-0.0246,-1.24
"FWCDICGAQFTQKGNLLRHIKL [46F_47W_49D_50I_52G_53A_54Q_55F_67L_, Q9UKT9]",2.88,3.68,1.52,0.174
"FQCDICGAQFTQKGNLLRHIKL [46F_47Q_49D_50I_52G_53A_54Q_55F_67L_, Q9UKT9]",-0.785,1.6,1.09,2.9
"FFCDICGAQFTQKGNLLRHIKL [46F_47F_49D_50I_52G_53A_54Q_55F_67L_, Q9UKT9]",3.41,3.28,1.67,0.0187
"FSCPQCGARFTQKGNLLRHIKL [46F_47S_49P_50Q_52G_53A_54R_55F_67L_, Q9UKT9]",0.264,-0.514,-0.493,-0.61
"LRCPICGFHCTQKGNLLRHIKL [46L_47R_49P_50I_52G_53F_54H_55C_67L_, Q9UKT9]",-0.0105,0.25,1.59,2.32
"FECEICGHTFTQKGNLLRHIKL [46F_47E_49E_50I_52G_53H_54T_55F_67L_, Q9UKT9]",-3.53,-3.12,-2.68,-2.57
"FECNVCGACFTQKGNLLRHIKL [46F_47E_49N_50V_52G_53A_54C_55F_67L_, Q9UKT9]",-1.77,-2.3,0.438,0.297
"FRCEICGAIFTQKGNLLRHIKL [46F_47R_49E_50I_52G_53A_54I_55F_67L_, Q9UKT9]",-1.64,-0.637,1.17,1.56
"FWCEICGAIFTQKGNLLRHIKL [46F_47W_49E_50I_52G_53A_54I_55F_67L_, Q9UKT9]",3.17,3.55,2.41,0.519
"FICEICGAIFTQKGNLLRHIKL [46F_47I_49E_50I_52G_53A_54I_55F_67L_, Q9UKT9]",-0.706,0.427,2.23,1.71
"FHCEICGAIFTQKGNLLRHIKL [46F_47H_49E_50I_52G_53A_54I_55F_67L_, Q9UKT9]",1.06,0.746,0.49,-0.388
"FNCEICGAIFTQKGNLLRHIKL [46F_47N_49E_50I_52G_53A_54I_55F_67L_, Q9UKT9]",0.366,-0.376,-0.467,-0.484
"FFCEICGAIFTQKGNLLRHIKL [46F_47F_49E_50I_52G_53A_54I_55F_67L_, Q9UKT9]",3.4,3.61,1.62,0.938
"FACEICGAIFTQKGNLLRHIKL [46F_47A_49E_50I_52G_53A_54I_55F_67L_, Q9UKT9]",3.52,1.96,0.532,0.207
"FDCEICGAIFTQKGNLLRHIKL [46F_47D_49E_50I_52G_53A_54I_55F_67L_, Q9UKT9]",-0.448,-0.893,-0.134,-0.014
"FGCEICGAIFTQKGNLLRHIKL [46F_47G_49E_50I_52G_53A_54I_55F_67L_, Q9UKT9]",2.93,2.72,1.73,0.804
"FSCEICGAIFTQKGNLLRHIKL [46F_47S_49E_50I_52G_53A_54I_55F_67L_, Q9UKT9]",2.19,1.4,1.65,0.91
"FYCEICGAIFTQKGNLLRHIKL [46F_47Y_49E_50I_52G_53A_54I_55F_67L_, Q9UKT9]",3.43,3.53,2.4,0.401
"FECEICGAIFTQKGNLLRHIKL [46F_47E_49E_50I_52G_53A_54I_55F_67L_, Q9UKT9]",-1.24,-1.08,1.05,2.4
